# Only a sample is shown.
# aSyn UTR act: Activators via SNCA 5'UTR binding, MLPCN; alpha-synuclein 5'UTR reporter, activators screen; hit rate 7.1% among 300,000; AID 1814; activity score, % (tested at 7.5 µM), hits read low; in the data active means activity score below about -60%
# * marks the source's active call; other numbers are inactive results.
SMILES,aSyn UTR act
COC1CC(OC2CCC3(C)C(CCC4C3CCC3(C)C(C5=CC(=O)OC5)C(OC(C)=O)CC43O)C2)OC(C)C1OC1OC(COC2OC(CO)C(O)C(O)C2O)C(O)C(O)C1O (stereo unspecified),114.5
CCC(=O)c1ccc(OC(=O)N(C)c2ccccc2)cc1,-118.1*
c1ccc(-c2nc(N3CCOCC3)s[n+]2-c2ccccc2)cc1,-74.8*
CN1C(=O)/C(=C\c2ccc(N3CCCCC3)o2)C(=O)NC1=S,-162.2*
CN(C)c1ccc2c(c1)N=C(c1ccco1)OP2(=S)N1CCOCC1 (stereo unspecified),-129.7*
Cc1cc([N+](=O)[O-])c2ccccc2[n+]1[O-],126.7
CC(C)[C@]12O[C@H]1[C@@H]1O[C@]13[C@]1(O[C@H]1C[C@H]1C4=C(CC[C@@]13C)C(=O)OC4)[C@@H]2O,124.0
O=C(Nc1ccc2c(c1)OCO2)c1cn(Cc2ccc(F)cc2)nn1,-75.5*
COC(=O)C1CN(C#N)N(c2ccc(Cl)cc2)C12c1ccccc1-c1ccccc12 (stereo unspecified),111.8
O=C1NC(=O)N(c2ccccc2)C(=O)/C1=C/C=C/c1ccco1,-135.8*
O=c1[nH]c(=S)n(C2CC2)c(O)c1C=Nc1ccc2c(c1)OCO2,-141.4*
Cc1ccc(C[n+]2c(-c3ccc(C)cc3)cc(-c3ccc(C)cc3)cc2-c2ccc(C)cc2)cc1,95.2
Cc1ccc2nc3c(cc2c1)CC1(C(=O)N(C)C(=O)N(C)C1=O)C1CCCCN31 (stereo unspecified),-106.2*
CC1Oc2cc3c(-c4c(O)cc(O)c5c(O)c6c(cc45)OC(C)C(C)C6=O)c(O)cc(O)c3c(O)c2C(=O)C1C (stereo unspecified),87.0
O=C1C(=O)c2ccccc2-c2ccccc21,118.9
CC(C)(C)c1ccc(CSc2cnn(C(C)(C)C)c(=O)c2Cl)cc1,100.8
CCC(CC)NCc1c[nH]c2ccccc12,-61.8*
CN(C)c1ccc(/C=C/C=C/c2sc3ccccc3[n+]2C)cc1,59.8
Nc1c(C(=O)NCc2ccco2)c2nc3ccccc3nc2n1CCN1CCCCC1,-103.4*
[O-]c1ccccc1-[n+]1c(-c2ccccc2)cc(-c2ccccc2)cc1-c1ccccc1,60.9
CC12CC[C@H]3[C@@H](CCC4(O)C[C@H](O)CCC34/C=N/NC(=O)c3ccccc3O)C1(O)CCC2C1=CC(=O)OC1 (stereo partly specified),76.5
CN1C(=O)C(=Cc2ccc(N3CCOCC3)o2)C(=O)N(C)C1=S,-65.1*
O=C(NC1CCCCC1)Oc1cc2oc(=O)sc2cc1Cl,-62.2*
FC(F)(F)c1ccc(NC2=NCCCS2)cc1,-68.7*
O=C(Nc1ccc(Cl)c(Cl)c1)c1ccco1,-170.5*
SMILES,aSyn UTR act
CC/C(=N\N1CCCCC1)c1c(O)[nH]c(=O)[nH]c1=O,59.2
CC[n+]1c(/C=C/C=C/c2ccc(N(C)C)cc2)sc2ccccc21,59.7
CCCCCCC[n+]1ccc(-c2cc[n+](CCCCCCC)cc2)cc1,91.5
COc1cc(C=C2C(=O)NC(=O)NC2=O)ccc1OS(=O)(=O)c1ccccc1[N+](=O)[O-],-96.2*
C/C=C(\C)C(=O)N[C@@H](c1ccccc1)[C@@H](O)C(=O)O[C@H]1C[C@@]2(O)[C@@H](OC(=O)c3ccccc3)C3[C@](C)(C(=O)[C@H](O)C(=C1C)C2(C)C)[C@@H](O)C[C@H]1OC[C@@]31OC(C)=O (stereo partly specified),98.2
Cc1ccc(N2C(=O)NC(=O)/C(=C\C=C\c3ccco3)C2=O)cc1,-92.5*
O=c1c2ccccc2nc(/C=C/c2ccc(O)cc2)n1-c1ccc(O)cc1,-79.9*
CCC(C)/C=C(C)/C=C/C1=CC2=C(Cl)C(=O)C(C)(OC(C)=O)C(=O)C2=CO1 (stereo unspecified),-96.3*
Clc1ccccc1Nc1ncnc(-n2cccc2)n1,-160.0*
C[C@]12CC[C@H]3C(CCC4(O)CC(O)CC[C@]34C=O)C1=CC[C@H]2c1ccc(=O)oc1 (stereo partly specified),81.5
CN(C)c1ccc(/C=C/C=C2/C(=O)NC(=O)N(c3ccccc3)C2=O)cc1,-96.5*
COc1ccc(NC2=NC(C)(C)CS2)cc1,-139.7*
O=C1NC(=O)N(Cc2ccccc2)C(=O)/C1=C\C=C\c1ccco1,-222.0*
CN(C)c1ccc(C(=O)c2ccc(N(C)C)cc2)cc1,-108.0*
Cc1c(OC(=O)N(C)C)ccc2c1O/C(=C\c1ccco1)C2=O,-133.7*
CCc1ccc(NC(=O)CCNC(=O)N2C[C@H]3C[C@@H](C2)c2cccc(=O)n2C3)cc1,-69.6*
COc1ccc(P2(=O)Nc3ccccc3N2)cc1,-139.5*
CN1CCN(c2ccc3c(c2)S(=O)(=O)c2ccccc2C3=O)CC1,-111.8*
CN1C(=O)/C(=C/c2ccc(N3CCCCCC3)o2)C(=O)NC1=S,-185.6*
O=C(c1cc(-c2ccccc2)on1)N1CCC2(CC1)OCCO2,-112.6*
Cc1cc(C(=O)CS(=O)(=O)c2ccc(F)cc2)cc(C)c1OC(=O)N(C)C,-135.4*
C[C@@H]1C[C@H]2OC(=O)C3(CO3)[C@H]2[C@H](O)[C@]2(C)C(=O)C3OC3[C@@H]12 (stereo partly specified),-62.5*
C=C1C(=O)O[C@@H]2C[C@@H](C)[C@@H]3C4OC4C(=O)[C@@]3(C)[C@@H](O)[C@H]12 (stereo partly specified),-221.1*
CC12CC[C@H]3[C@@H](CCC4(O)C[C@H](O)CCC34/C=N/NC(=O)c3ccccc3[N+](=O)[O-])C1(O)CCC2C1=CC(=O)OC1 (stereo partly specified),117.3
CCOC(=O)C(O)(c1ccc(NC(=O)NC2CCCCC2)cc1)C(F)(F)F (stereo unspecified),-83.4*
SMILES,aSyn UTR act
O=c1[nH]c(=S)[nH]c(O)c1N=Nc1ccc(SC(F)F)cc1,-72.0*
O=C(c1ccccc1)C(CN1CCCC1)c1ccccc1 (stereo unspecified),-77.4*
O=C1NC(=O)C(=Cc2cccc(OCCOc3ccccc3)c2)C(=O)N1,-86.8*
CC(Cc1ccccc1)/[N+]([O-])=C\c1ccc(C(F)(F)F)cc1 (stereo unspecified),-119.0*
O=C(Nc1ccc(OC(=O)N2CCCCC2)cc1)N1CCOCC1,88.9
O=C(Nc1ccccc1)c1cccn(Cc2ccccc2)c1=O,-96.1*
CCn1nc(-c2ccccc2)nc2c(=O)n(C)c(=O)nc1-2,-84.0*
CNc1ccc2oc(C[C@H]3O[C@@]4(CC[C@H]3C)O[C@H]([C@H](C)C(=O)c3ccc[nH]3)[C@H](C)C[C@H]4C)nc2c1C(=O)O,116.6
C/C1=C\[C@@H](C)C/C=C/[C@H]2[C@@H]3O[C@]3(C)[C@@H](C)[C@H]3[C@H](Cc4c[nH]c5ccccc45)NC(=O)[C@]32C(=O)/C=C/C(=O)[C@@H]1O,81.1
CCOc1ccccc1-n1c(O)c(C=Nc2ccc(N(CC)CC)cc2)c(=O)[nH]c1=O,-65.5*
Cc1cc(OCCN2CC2)c2ccccc2n1,-72.8*
CN(C)c1ccc(/C=C/[N+](=O)[O-])cc1,-73.9*
O=C(C1CC(c2ccc(F)cc2)=NO1)N1CCC2(CC1)OCCO2 (stereo unspecified),-127.2*
Cc1nc2cc(-c3ccccc3)nn2c(C)c1CCC(=O)N1CCC2(CC1)OCCO2,79.3
CC1CCC(C(C)C)C(OC(=O)Cn2c(COc3ccccc3)[n+](C)c3ccccc32)C1 (stereo unspecified),66.5
CNC(=O)Oc1cccc(-c2cn3cc(Cl)ccc3n2)c1,60.8
CN1C(=O)N(C)C(=O)C2(Cc3cc([N+](=O)[O-])ccc3N(C)C2c2ccccc2)C1=O (stereo unspecified),-61.9*
CCOC(=O)c1c(N)n(CCCOC(=O)c2ccco2)c2nc3ccccc3nc12,114.3
CN(C(=O)Oc1ccc(C(C)(C)C)cc1)c1ccccc1,-106.1*
CCCCc1nc2ccccc2c(=O)n1-c1ccccc1[N+](=O)[O-],-73.2*
CN(C)C(Cc1ccc(Cl)cc1)C(=O)c1ccccc1 (stereo unspecified),-81.6*
Cc1cccc(N2C(=O)NC(=O)/C(=C\C=C\c3ccco3)C2=O)c1,-130.6*
Cc1cc(NC(=O)CCl)no1,-98.7*
